PubChem BioAssay (Tox21)
Several values for one entry are separate records, joined by “and”; a condition that tells them apart may be missing. Equal entries are not always repeated. Records with an inconclusive call do not appear. More than one record can exist for a structure, and the calls need not agree. Activity calls are given as the source filed them. Unless noted, calls follow the shape of the full dose curve.

Experiments:
[1] = Nuclear factor erythroid 2-related factor 2/antioxidant responsive element (Nrf2/ARE) small molecule agonists: qHTS cell viability counter screen in human keratinocytes (AID 1919968; active = well fitted curve in the direction sought with a large enough effect in the repeat runs; an effect the other way counts as inactive or inconclusive; also: nearly all actives have a fitted effect of over 55% in size; also: potency is read from the fitted curve at half-maximal effect)
Method in brief: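 HaCaT ARE reporter line, 1,500 cells/well; 5 h settle, 37 C/5% CO2; cpd in DMSO pinned; 23 h exposure; CellTiter-Fluor, 1 h; fluorescence.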

[2] = biological target: Gonadotropin-releasing hormone receptor (Homo sapiens) (UniProt P30968); assay: Human gonadotropin-releasing hormone receptor (GnRHR) small molecule agonists, calcium flux assay in GnRHR-HEK293 cells (AID 1920063); also: nearly all actives have a fitted effect of over 35% in size
Chain of Gonadotropin-releasing hormone receptor (Homo sapiens) (P30968 whole entry, looked up): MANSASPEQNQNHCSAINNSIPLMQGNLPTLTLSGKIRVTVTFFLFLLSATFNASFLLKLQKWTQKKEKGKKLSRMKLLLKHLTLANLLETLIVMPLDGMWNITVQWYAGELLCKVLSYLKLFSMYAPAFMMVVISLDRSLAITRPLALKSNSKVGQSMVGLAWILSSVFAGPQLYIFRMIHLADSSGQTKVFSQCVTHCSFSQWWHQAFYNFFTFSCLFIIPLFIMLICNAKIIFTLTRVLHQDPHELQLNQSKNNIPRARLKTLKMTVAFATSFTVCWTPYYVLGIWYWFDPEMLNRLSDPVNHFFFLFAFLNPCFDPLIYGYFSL
Method in brief: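 GnRHR-HEK293, 1500 cells/well, 18 h 37 C/5% CO2; Ca dye 1 h 37 C; cpd pinned (DMSO), agonist mode; kinetic FL 480/540, 3 min, 1 s reads; 15 conc, n=3.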

[3] = biological target: KiSS-1 receptor (Homo sapiens) (UniProt Q969F8); assay: Human kisspeptin (KISS1R) small molecule agonists, calcium flux assay in KISS1R-HEK293 cells (AID 1920064; active = well fitted curve in the direction sought with a large enough effect in the repeat runs; an effect the other way counts as inactive or inconclusive)
Chain of KiSS-1 receptor (Homo sapiens) (Q969F8 whole entry, looked up): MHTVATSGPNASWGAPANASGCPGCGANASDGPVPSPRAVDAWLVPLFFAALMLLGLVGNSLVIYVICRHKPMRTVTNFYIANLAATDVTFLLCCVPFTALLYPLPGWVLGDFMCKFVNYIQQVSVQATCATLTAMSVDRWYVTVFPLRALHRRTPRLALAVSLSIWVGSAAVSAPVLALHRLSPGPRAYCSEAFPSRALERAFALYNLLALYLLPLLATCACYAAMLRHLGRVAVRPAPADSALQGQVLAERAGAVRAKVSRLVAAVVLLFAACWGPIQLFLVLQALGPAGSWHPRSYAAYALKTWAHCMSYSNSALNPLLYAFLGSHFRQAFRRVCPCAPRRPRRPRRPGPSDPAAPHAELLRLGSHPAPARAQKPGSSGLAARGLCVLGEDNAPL
Method in brief: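 Stable human KISS1R HEK293 line; 18 h plating, 37 C/5% CO2; calcium dye 1 h 37 C; compound pin transfer; kinetic fluorescence Ex/Em 480/540, 3 min.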

[4] = G protein-coupled receptor (GPCR) small molecule agonists, calcium flux assay: HEK293 wild type cell line counter screen (AID 1920065)
Method in brief: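 Kinetic fluorescence at Ex/Em 480/540, recorded every second over 3 min, served as the read-out after compound addition. Each compound was tested at 15 concentrations in triplicate on cells pre-loaded with calcium dye for 1 h.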

[5] = p53 small molecule agonists, cell-based qHTS assay with human liver microsomes: qHTS cell viability counter screen (AID 1963579); also: nearly all actives have a fitted effect of over 45% in size; also: potency is read from the fitted curve at half-maximal effect
Method in brief: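 Luminescent CellTiter-Glo read-out, 30 min at room temperature, gauged cytotoxicity in p53RE-bla cells exposed 16 h at 37 C to DMSO-dissolved compounds with metabolic activation by human liver microsomes and NADPH, each 0.5 mg/mL final.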

[6] = p53 small molecule agonists, cell-based qHTS assay with rat liver microsomes: qHTS cell viability counter screen (AID 1963580); also: nearly all actives have a fitted effect of over 45% in size
Method in brief: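 p53RE-bla HCT-116 cells were exposed 16 h at 37 C to compounds with rat liver microsomes (0.5 mg/mL) and NADPH (0.5 mg/mL). Viability was measured in the same wells as ATP content by CellTiter-Glo luminescence.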

[7] = p53 small molecule agonists, cell-based qHTS assay: qHTS cell viability counter screen (AID 1963581); also: nearly all actives have a fitted effect of over 45% in size
Method in brief: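 HCT-116 p53RE-bla cells, 4,000/well, plated 5 h before compound pin transfer; 16 h at 37 C; bla substrate 2 h RT; then CellTiter-Glo, 30 min RT, luminescence.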

[8] = biological target: 5-hydroxytryptamine receptor 2A (Homo sapiens) (UniProt P28223); assay: 5-hydroxytryptamine receptor 2A (HTR2A) small molecule antagonists, cell-based qHTS assay (AID 1963586); also: nearly all actives have a fitted effect of over 45% in size; also: potency is read from the fitted curve at half-maximal effect
Chain of 5-hydroxytryptamine receptor 2A (Homo sapiens) (P28223 whole entry, looked up): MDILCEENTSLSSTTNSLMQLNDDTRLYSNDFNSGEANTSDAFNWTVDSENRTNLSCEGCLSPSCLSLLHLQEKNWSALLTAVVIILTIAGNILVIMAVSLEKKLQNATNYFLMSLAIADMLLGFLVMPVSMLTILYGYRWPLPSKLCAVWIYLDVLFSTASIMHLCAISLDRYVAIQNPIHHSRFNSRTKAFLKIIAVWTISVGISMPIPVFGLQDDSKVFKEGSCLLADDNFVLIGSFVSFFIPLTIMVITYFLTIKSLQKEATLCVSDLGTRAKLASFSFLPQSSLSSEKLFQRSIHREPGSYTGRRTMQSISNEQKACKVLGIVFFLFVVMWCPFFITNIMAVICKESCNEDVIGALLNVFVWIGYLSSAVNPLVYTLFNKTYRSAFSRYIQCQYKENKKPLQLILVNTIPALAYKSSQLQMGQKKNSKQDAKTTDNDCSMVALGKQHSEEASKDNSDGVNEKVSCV
Method in brief: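 Antagonist-mode intracellular calcium assay: DOI (4 nM) added after 5 min compound pre-incubation at room temperature to dye-loaded HTR2A-CHO cells. Fluorescence followed for 3 min, sampled every second.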

[9] = biological target: 5-hydroxytryptamine receptor 2A (Homo sapiens) (UniProt P28223); assay: 5-hydroxytryptamine receptor 2A (HTR2A) small molecule agonists, cell-based qHTS assay (AID 1963587); also: nearly all actives have a fitted effect of over 30% in size; also: potency is read from the fitted curve at half-maximal effect
Method in brief: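 CHO cells stably expressing human HTR2A, plated 18 h, loaded with calcium dye 1 h at 37 C. Agonist mode: compounds added and intracellular calcium fluorescence recorded kinetically for 2 min at 1 sec intervals.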

[10] = biological target: Muscarinic acetylcholine receptor M1 (Homo sapiens) (UniProt P11229); assay: Cholinergic receptor muscarinic 1 (CHRM1) small molecule antagonists, cell-based qHTS assay (AID 1963588); also: nearly all actives have a fitted effect of over 40% in size; also: potency is read from the fitted curve at half-maximal effect
Chain of Muscarinic acetylcholine receptor M1 (Homo sapiens) (P11229 whole entry, looked up): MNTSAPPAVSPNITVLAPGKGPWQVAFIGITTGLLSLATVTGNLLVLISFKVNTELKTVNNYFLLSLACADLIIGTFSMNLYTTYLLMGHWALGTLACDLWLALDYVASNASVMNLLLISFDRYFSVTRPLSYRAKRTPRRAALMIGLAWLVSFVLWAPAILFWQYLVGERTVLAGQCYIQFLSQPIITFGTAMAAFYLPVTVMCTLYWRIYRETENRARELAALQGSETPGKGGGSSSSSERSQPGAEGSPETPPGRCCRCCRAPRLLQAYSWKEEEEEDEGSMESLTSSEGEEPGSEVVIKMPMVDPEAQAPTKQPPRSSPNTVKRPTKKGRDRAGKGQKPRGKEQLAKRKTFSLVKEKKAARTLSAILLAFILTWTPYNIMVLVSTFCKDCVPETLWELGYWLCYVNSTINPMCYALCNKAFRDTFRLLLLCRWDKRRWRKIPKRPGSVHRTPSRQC
Method in brief: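 CHRM1-CHO calcium-flux assay, antagonist mode. Cells were seeded 18 h, dye-loaded 1 h at 37 C and given compound for 5 min at RT, then acetylcholine was added at 50nM. FDSS fluorescence was read 3 min; 15 concentrations, three runs.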

[11] = biological target: Muscarinic acetylcholine receptor M1 (Homo sapiens) (UniProt P11229); assay: Cholinergic receptor muscarinic 1 (CHRM1) small molecule agonists, cell-based qHTS assay (AID 1963589); also: nearly all actives have a fitted effect of over 35% in size; also: potency is read from the fitted curve at half-maximal effect
Method in brief: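 Human M1 in stable CHO line; 18 h plating, 1 h dye load 37 C; cpd added (agonist mode); Ca2+ fluorescence kinetic read, 1 s intervals; 15 conc, 3 runs.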

[12] = cAMP Responsive Elements (CRE) small molecule agonists, cell-based qHTS assay (AID 1963590)
Method in brief: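 HEK 293T CRE-bla, 2,000 cells/well, 18 h preincubation 37 C/5% CO2; cpds (DMSO) pinned, 3 h; LiveBLAzer B/G FRET substrate, 2 h RT.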

[13] = cAMP Responsive Elements (CRE) small molecule antagonists, cell-based qHTS assay (AID 1963591; active = well fitted inhibition curve with a large enough effect in the signal ratio in the repeat runs, not every such curve was filed as active; the % refers to the signal ratio)
Method in brief: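 Beta-lactamase reporter read by FRET substrate (LiveBLAzer B/G) after 2 h at room temperature. CRE-bla HEK293T cells had received compound plus 0.25 uM (final) NKH477 for 3 h at 37 °C.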

[14] = biological target: Beta-2 adrenergic receptor (Homo sapiens) (UniProt P07550); assay: Adrenergic beta2 receptor (ADRB2) small molecule antagonists, cell-based qHTS assay (AID 1963592); also: series mostly up to about 92 µM; nearly all actives have a fitted effect of over 50% in size
Chain of Beta-2 adrenergic receptor (Homo sapiens) (P07550 whole entry, looked up): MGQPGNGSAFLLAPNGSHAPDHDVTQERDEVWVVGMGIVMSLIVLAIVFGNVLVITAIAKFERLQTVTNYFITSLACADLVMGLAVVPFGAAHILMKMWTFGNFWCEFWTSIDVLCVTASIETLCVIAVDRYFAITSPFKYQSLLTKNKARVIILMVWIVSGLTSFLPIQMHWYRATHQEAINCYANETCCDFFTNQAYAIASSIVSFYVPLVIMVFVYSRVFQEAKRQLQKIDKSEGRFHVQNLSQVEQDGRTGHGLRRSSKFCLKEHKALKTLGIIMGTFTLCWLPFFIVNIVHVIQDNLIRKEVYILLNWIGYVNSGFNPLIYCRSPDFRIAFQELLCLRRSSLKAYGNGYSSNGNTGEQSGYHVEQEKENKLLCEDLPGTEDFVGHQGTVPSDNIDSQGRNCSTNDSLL
Method in brief: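 Cells (CHO, stable ADRB2 overexpression) incubated 18-20hr at 37C; compounds added from DMSO; agonist mix (1nM isoproterenol, 100uM IBMX, 25uM Ro-20-1724) added; 0.5hr RT; d2-cAMP and anti-cAMP-cryptate added; 1hr RT; 665/615 nm read.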

[15] = biological target: D(2) dopamine receptor (Homo sapiens) (UniProt P14416); assay: Dopamine D2 receptor (DRD2) small molecule agonists, cell-based qHTS assay (AID 1963594); also: nearly all actives have a fitted effect of over 35% in size
Chain of D(2) dopamine receptor (Homo sapiens) (P14416 whole entry, looked up): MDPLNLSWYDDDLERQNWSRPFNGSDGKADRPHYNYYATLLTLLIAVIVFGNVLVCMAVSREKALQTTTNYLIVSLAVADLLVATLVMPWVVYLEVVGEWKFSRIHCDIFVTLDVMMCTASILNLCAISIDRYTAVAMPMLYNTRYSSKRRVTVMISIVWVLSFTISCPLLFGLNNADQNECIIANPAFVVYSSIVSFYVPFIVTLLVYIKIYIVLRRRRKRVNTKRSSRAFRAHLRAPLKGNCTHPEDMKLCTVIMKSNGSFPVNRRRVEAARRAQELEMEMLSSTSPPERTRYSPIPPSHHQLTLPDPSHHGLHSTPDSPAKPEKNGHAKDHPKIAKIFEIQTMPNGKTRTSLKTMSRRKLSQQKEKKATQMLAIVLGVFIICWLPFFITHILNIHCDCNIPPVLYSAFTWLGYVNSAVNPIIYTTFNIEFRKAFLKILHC
Method in brief: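 HEK293 cells stably expressing human DRD2, pre-treated with PDE inhibitor Ro20-1724 (0.1 mM final) and compound 10 min at room temperature, then stimulated with NKH477 (200nM […]) for 30 min. cAMP read by HTRF (665/620 nm).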

[16] = biological target: D(2) dopamine receptor (Homo sapiens) (UniProt P14416); assay: Dopamine D2 receptor (DRD2) small molecule antagonists, cell-based qHTS assay (AID 1963595; active = well fitted inhibition curve with a large enough effect in the signal ratio in the repeat runs, with a control signal flat; the % refers to the signal ratio; also: potency is read from the fitted curve at half-maximal effect)
Method in brief: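 Antagonist mode in DRD2-HEK293 cells: after compound addition with 0.1 mM Ro20-1724, cells received quinpirole (12 nM) and NKH477 (200 nM) for 30 min at room temperature; HTRF cAMP read after 1 h detection.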

[17] = p53 small molecule agonists, cell-based qHTS assay with human liver microsomes (AID 1963577);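 also: p53 response element beta-lactamase reporter cells with liver microsomes plus NADPH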
Method in brief: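 p53RE-bla cells; 5 h settle, 37 C/5% CO2; cpd + HLM 0.5 mg/mL + NADPH 0.5 mg/mL (final); 16 h 37 C; LiveBLAzer 2 h RT dark; fluorescence readout.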

[18] = p53 small molecule agonists, cell-based qHTS assay with rat liver microsomes (AID 1963578)
Method in brief: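 Rat liver microsome activation: microsomes 0.5 mg/mL, NADPH 0.5 mg/mL final; p53RE-bla cells, 16 h 37 C; LiveBLAzer readout, 2 h RT dark.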

[19] = biological target: Beta-2 adrenergic receptor (Homo sapiens) (UniProt P07550); assay: Adrenergic beta2 receptor (ADRB2) small molecule agonists, cell-based qHTS assay (AID 1963593);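 also: CHO cells stably overexpressing human ADRB2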
Method in brief: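 CHO cells stably over-expressing ADRB2 were plated overnight at 37C, then dosed with compounds plus a stimulation mix containing 100uM IBMX and 25uM Ro-20-1724 for 0.5hr at room temperature. cAMP was measured by HTRF competition, 1hr.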

[20] = p53 small molecule agonists, cell-based qHTS assay (AID 1963582; active = well fitted activation curve with a large enough effect in the signal ratio in the repeat runs, not every such curve was filed as active; the % refers to the signal ratio; also: potency is read from the fitted curve at half-maximal effect)
Method in brief: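 Reporter line: p53RE-bla. Pre-incubation 5 h, 37 C, 5% CO2; compound (DMSO, pin tool) 16 h, 37 C; B/G FRET substrate 2 h RT; fluorescence intensity read.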

Measured: Potency

O=NO
not listed: [17] | [18] | [19] | [20]
inactive: all other assays above

NC(N)=NC(N)=NCCc1ccccc1
not listed: [20]
inactive: all other assays above

CC#C[C@]1(O)CC[C@H]2[C@@H]3CCC4=CC(=O)CCC4=C3[C@@H](c3ccc(N(C)C)cc3)C[C@@]21C
inactive: [1] | [2] | [3] | [4] | [17] | [18] | [5] | [6] | [14] | [15] | [16]

CC1(C)NC(=O)N(c2ccc([N+](=O)[O-])c(C(F)(F)F)c2)C1=O
not listed: [7]
inactive: all other assays above

O=C(O)c1cc(C(=O)O)cc(S(=O)(=O)O)c1
not listed: [6] | [11] | [17] | [18] | [20]
inactive: all other assays above

CNNCc1ccc(C(=O)NC(C)C)cc1
not listed: [8] | [9] | [10] | [11]
inactive: all other assays above

Nc1c2c(nc3ccccc13)CCCC2
54.5 µM (active) and inactive: [1]
not listed: [8] | [9] | [10] | [11] | [12] | [17] | [20]
inactive: all other assays above

CCCCCCCCCCCCN
5.94 µM (active) and inactive: [8]
inactive and 24.5 µM (active): [11]
inactive and 43.3 µM (active): [16]
24.5 µM (active) and inactive: [9]
inactive and 30.6 µM (active): [1]
inactive and 40.8 µM (active): [5]
not listed: [2] | [4] | [13]
inactive: all other assays above

COCC(C)N (stereo not given)
not listed: [1] | [16]
inactive: all other assays above

C=CCc1ccc(O)c(OC)c1
not listed: [8] | [9] | [10] | [11]
inactive: all other assays above

CCN(CC)C(=O)c1cccc(C)c1
not listed: [17] | [18] | [20]
inactive: all other assays above

CN1CCC[C@H]1c1cccnc1
not listed: [8] | [9] | [10] | [11] | [16] | [17] | [18] | [20]
inactive: all other assays above

NNC(=O)c1ccncc1
not listed: [8] | [9] | [10] | [11]
inactive: all other assays above

NCCCCCCN
inactive and 16.8 µM (active): [10]
not listed: [7] | [8]
inactive: all other assays above

Cc1ccc(S(=O)(=O)O)cc1
not listed: [3] | [17] | [18] | [20]
inactive: all other assays above

O=C1O[C@H]([C@@H](O)CO)C(O)=C1O
not listed: [8] | [9] | [10] | [11]
inactive: all other assays above

O=S(=O)(O)NC1CCCCC1
not listed: [15] | [17] | [18] | [19] | [20]
inactive: all other assays above

O=C1NS(=O)(=O)c2ccccc21
not listed: [3] | [4] | [13] | [17] | [18] | [20]
inactive: all other assays above

Nc1ccc(S(N)(=O)=O)cc1
not listed: [5] | [6] | [8] | [9] | [10] | [11] | [17] | [18]
inactive: all other assays above

Oc1ccccc1
not listed: [2] | [6] | [8] | [9] | [10] | [11] | [18]
inactive: all other assays above

Cc1cccc(C)c1O
not listed: [3] | [6] | [11] | [18] | [19] | [20]
inactive: all other assays above

O=C(O)CCCC[C@@H]1SC[C@@H]2NC(=O)N[C@@H]21
not listed: [15] | [17] | [18] | [19] | [20]
inactive: all other assays above

O=c1c(O)c(-c2ccc(O)c(O)c2)oc2cc(O)cc(O)c12
not listed: [3] | [6] | [12]
inactive: all other assays above

CC(COc1ccccc1)N(CCCl)Cc1ccccc1 (stereo not given)
not listed: [7] | [8] | [13] | [15]
inactive: all other assays above

CCOC(=O)CC(=O)OCC
not listed: [2] | [19]
inactive: all other assays above

O=C(O)CCCCC1CCSS1 (stereo not given)
not listed: [4] | [8] | [9] | [10] | [11] | [13] | [18]
inactive: all other assays above

CCc1cccc(O)c1
not listed: [3] | [13] | [16]
inactive: all other assays above

S=c1nc[nH]c2nc[nH]c12
active: [20] 9.99 µM and 7.93 µM
not listed: [8] | [9] | [10] | [11] | [13]
inactive: all other assays above

Cc1noc(NS(=O)(=O)c2ccc(N)cc2)c1C
not listed: [8] | [9] | [10] | [11]
inactive: all other assays above
